# Bioassay records from PubChem.
# In the library only some 1.7% were active in any assay of this set; here they are far more common.
# Myeloid diff MLP – induction of myeloid progenitor differentiation, primary screen, cell-based, flow cytometry, MLPCN library; ER-HoxA9 myeloid progenitors, lysozyme-GFP differentiation; calls only at 10 µM; hit rate 1% among 360,000; AID 624256, 2012;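 active means normalized GFP-positive differentiation at or above the plate's own cutoff, the solvent-only control mean plus 3 SD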;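 further: cells exposed to compound for four days before flow analysis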
# TLR4-MyD88 BLA – inhibitors of TLR4-MyD88 association in cells, primary screen, cell-based, HeLa CL3-4, BLA complementation, FRET ratio; Toll-like receptor 4 (Homo sapiens) + Myeloid differentiation primary response protein …; hit rate 0.18% among 200,000; inhibition, % at 8.4 µM; HeLa CL3-4 TLR4/MyD88 BLA complementation; AID 861, 2007; in the data active means inhibition above about 25%;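 further: 0% = vehicle and 100% = reference inhibitor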
# NOD2 RIPK2 PPI – NOD2-RIPK2 binding disruptors in cells, primary screen, fluorescence, CHO cells, BLA complementation; CCF4 ratio; inhibition, % at 4.98 µM; hit rate 0.38% among 360,000; AID 624267, 2012; in the data active means inhibition above about 21%;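 further: 0% = vehicle only and 100% = reference blocker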
# ABCB6 inh 2 – ABCB6 transporter inhibitors, primary screen, K562-ABCB6 cells, flow cytometry, MLPCN library; K562-ABCB6 porphyrin accumulation, 1 h; hits give low values; fluorescence ratio to DMSO, % at 10 µM; hit rate 0.19% among 360,000;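 active means fluorescence ratio to DMSO below 75%, the collection mean minus 3 SD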;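 further: signal is porphyrin accumulated inside mitochondria; 100% equals median channel fluorescence of DMSO control wells; lower ratio means ABCB6 inhibition with less porphyrin fluorescence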
# Target sequence (Q9NP58 whole entry, looked up): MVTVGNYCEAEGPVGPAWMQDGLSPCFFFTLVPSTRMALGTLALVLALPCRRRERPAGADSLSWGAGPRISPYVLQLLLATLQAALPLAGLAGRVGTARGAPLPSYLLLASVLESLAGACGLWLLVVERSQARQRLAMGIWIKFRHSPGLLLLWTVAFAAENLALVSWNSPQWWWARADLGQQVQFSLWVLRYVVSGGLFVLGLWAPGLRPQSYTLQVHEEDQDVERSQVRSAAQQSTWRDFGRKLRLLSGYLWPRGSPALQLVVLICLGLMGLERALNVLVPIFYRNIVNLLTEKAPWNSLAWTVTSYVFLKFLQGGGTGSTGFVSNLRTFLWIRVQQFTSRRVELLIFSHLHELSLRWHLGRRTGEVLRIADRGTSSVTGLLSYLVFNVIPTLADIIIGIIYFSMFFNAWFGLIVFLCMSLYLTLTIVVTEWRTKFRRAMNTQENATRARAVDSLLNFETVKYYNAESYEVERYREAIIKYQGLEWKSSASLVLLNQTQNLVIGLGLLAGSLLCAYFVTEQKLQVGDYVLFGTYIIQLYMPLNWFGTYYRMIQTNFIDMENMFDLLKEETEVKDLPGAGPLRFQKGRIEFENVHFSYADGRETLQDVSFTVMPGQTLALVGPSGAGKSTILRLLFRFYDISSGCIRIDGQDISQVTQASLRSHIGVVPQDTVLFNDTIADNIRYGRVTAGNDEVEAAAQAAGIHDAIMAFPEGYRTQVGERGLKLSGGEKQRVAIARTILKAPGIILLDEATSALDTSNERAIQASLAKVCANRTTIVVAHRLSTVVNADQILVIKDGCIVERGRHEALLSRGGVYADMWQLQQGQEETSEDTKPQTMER
# TLR9-MyD88 block – inhibitors of TLR9-MyD88 association in cells, primary screen, cell-based, CHO, BLA complementation, fluorescence; CCF4 FRET ratio; inhibition, % at 4.98 µM; hit rate 0.21% among 340,000;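 active means inhibition above the mean over all tested compounds plus 3 SD, cut at about 21% in these data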;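 further: 0% = DMSO only wells and 100% = clavulanate BLA inhibitor control wells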
# Myeloid diff CP1 – inducers of myeloid progenitor differentiation, confirmation, cell-based, GFP/Mac1 flow cytometry, cherry pick 01; hit rate 2% among 2,300; shares compounds with Myeloid diff MLP; ER-HoxA9 myeloid progenitors, GFP/Mac1 double-positive flow; calls only;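 active means share of green or green-and-red cells above 9 and 9% in run 1 or 4 and 3% in run 2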
# GFP autofluor – flagged as fluorescent in myeloid differentiation counter-screen | fluorescence response, % (concentration not given with the values) | shares compounds with Myeloid diff MLP | ER-HoxA9 myeloid progenitors, no estrogen, GFP autofluorescence flow cytometry; vehicle wells 0%, positive control 100% | AID 651707 | hit rate 7.4% among 2,300;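 active means over 5% cells positive for green fluorescent reporter, or over 2% positive for both it and APC stain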;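 further: range taken on the double positive population between DMSO and positive control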
# * = called active by the depositor; i = inactive; x = no result shown; + = active, no number.
SMILES,Myeloid diff MLP,TLR4-MyD88 BLA,NOD2 RIPK2 PPI,ABCB6 inh 2,TLR9-MyD88 block,Myeloid diff CP1,GFP autofluor
COc1cc(-c2ncc3ccccn23)cc(OC)c1OC,+,-6,-8,102,0,i,0
COc1cccc(-c2cc(C(=O)NCc3ccc(Cl)cc3)no2)c1,i,-6,-11,83,-6,i,0
C[C@@H]1CN([C@H](C)CO)C(=O)CCCn2nncc2CO[C@@H]1CN(C)S(=O)(=O)c1ccccc1,i,x,4,99,-3,x,x
CC(=O)Nc1ccc(NC(=O)CSc2nccn2Cc2ccccc2)cc1,+,-8,-3,98,-13,i,0
COC(=O)c1ccc(OC)c(OC2CCCC2)c1,i,x,-5,97,2,i,0
CN1CCS/C1=C/C=C1/SC(=S)N(Cc2ccccc2)C1=O,+,12,-6,113,6,i,23*
COc1ccc(-c2c(C)nn3c(N4CCCCCC4)cc(C)nc23)cc1OC,i,x,-3,92,-6,x,x
CN(Cc1ccccc1)C(=O)c1[nH]cnc1C(=O)NCCCCCNC(=O)OC(C)(C)C,+,x,7,106,-4,i,1
COc1cc(/C=C(\C#N)c2nc3ccc(C)cc3[nH]2)c([N+](=O)[O-])cc1OC,i,-2,7,105,5,x,x
c1ccc2c(c1)CCc1c(-c3ccncc3)n[nH]c1-2,+,x,-6,97,0,i,0
CC1(C)Cc2ccccc2-c2nnc(-c3ccccc3)n21,i,-9,1,92,-4,x,x
COc1ccc2c(c1)-c1ccccc1S(=O)(=O)N2C(C)=O,i,2,-11,96,-2,i,0
O=C(CN1C(=O)NC2(CCOc3ccccc32)C1=O)c1ccc(F)cc1 (centres undefined),i,x,-1,103,1,x,x
Cc1onc(-c2ccccc2)c1NC(=O)Nc1c(-c2ccccc2)noc1C,i,-6,10,97,-10,x,x
Cc1ccc(C(=O)NC(=S)c2c(C)cc3ccccn23)cc1,+,x,-3,92,-11,i,11*
Nc1nccc(NCCSCc2ccccc2)n1,+,x,-5,97,-1,i,0
CC(C)OCCCNC(=O)Nc1cccc2ccccc12,i,1,6,100,-5,x,x
CCOc1ccc(Nc2oc(-c3ccco3)nc2C#N)cc1,+,5,-8,106,-10,i,0
O=C(CSc1n[nH]c(-c2cccs2)n1)N1CCOCC1,i,x,-18,103,-10,x,x
Cc1ccc(S(=O)(=O)c2cn(C)c3cc(N4CCN(C)CC4)c(F)cc3c2=O)c(C)c1,i,x,4,97,7,x,x
CN1C[C@@H]2[C@@H]3C(=O)N(Cc4ccccc4)C(=O)[C@@H]3[C@](Cc3ccccc3)(C1=O)N2C(=O)c1ccccc1,i,x,-11,97,-10,x,x
CCOc1ccccc1N=C1SCC(C)N1C(=O)C1CCN(c2ncnc3sc(C)c(C)c23)CC1 (centres undefined),i,x,-2,96,-15,x,x
O=C1CCC(C(=O)N2CCN(c3cnccn3)CC2)CN1CCc1ccc(Cl)cc1 (centres undefined),i,x,-3,96,3,x,x
O=C(CC1c2cc(F)ccc2C=C(c2ccsc2)N1c1ccc(C#CCCO)cc1)c1ccco1 (centres undefined),i,x,-11,103,x,i,0
CCOC(=O)C1CCC(CN(Cc2ccccc2)S(=O)(=O)c2ccc([N+](=O)[O-])cc2)CC1 (centres undefined),i,-1,-2,100,-7,x,x
